MITF TRPM1 inh = MITF TRPM1 promoter inhibition in SK-MEL-5 cells | SK-MEL-5 TRPM1 promoter luciferase, 24 h | inhibition, % at 12.5 µM | 0.83% of 330,000 active | AID 488899;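 active = mean inhibition across replicates of 60% or more, whatever share of single replicates reaches that level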
EWS-Fli block = inhibitors of EWS/Fli oncoprotein transcriptional activity; A673 NR0B1-luciferase reporter, viability-normalised; inhibition, % at 12.6 µM; 0.67% of 350,000 active; AID 651661;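 active = mean inhibition of at least 50% after viability correction, with every replicate also passing that limit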;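 also: firefly luciferase signal divided by Alamar Blue viability fluorescence both relative to DMSO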
Shn3 inh set2 = reduces Shn3 3'UTR luciferase signal in osteoblasts; 0.52% of 360,000 active; inhibition, % at 12.5 µM; AID 588674; Clone20 osteoblast Shn3 3'UTR firefly luciferase, 24 h;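 active = mean inhibition of at least 75% with every replicate also reaching 75%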;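 also: 0% = median of neutral control wells and 100% = pilot-screen positive control compound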
ABHD5 PLIN5 PPI = ABHD5-PLIN5 protein interaction inhibition. Q00G26+Q8WTS1. Split G. princeps luciferase complementation, luminescence, 4 h. inhibition, % at 4 µM. 0.78% of 360,000 active. AID 602281;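 active = inhibition above the mean inhibition across every tested compound plus 3 SD, cut at about 22% in these data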;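 also: 0% = DMSO only wells and the 100% control is not disclosed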
Peg3 prom inh-1 = reduces Peg3 promoter-driven luciferase expression in HeLa; inhibition, % at 20 µM; AID 588405; HeLa PEG-Prom luciferase reporter, luminescence, overnight; 1.7% of 360,000 active;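 active = inhibition of at least 50% at 20 µM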
PAX8 inh HTS = inhibitors of PAX8 transcriptional activity in RMG-I cells; RMG-I TPO-luciferase reporter, SteadyGlo, 24 h; inhibition, % at 12.6 µM; 1.2% of 360,000 active;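 active = mean replicate inhibition at least 60% with every replicate also reaching 60%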;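 also: luciferase light reporting Pax8 driven TPO promoter activity; plate controls were median of neutral control wells for no effect and mitoxantrone controls for full effect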
Peg3 prom inh-2 = Peg3 promoter inhibition confirmation; shares compounds with Peg3 prom inh-1; HeLa PEG-Prom luciferase reporter, luminescence, overnight; inhibition, % at 20 µM; 84% of 1,300 active; AID 602417;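 active = at 20 µM dose, 40% or more inhibition averaged across four replicates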
Starred values were filed as active, the others as inactive; / = not tested or not shown. This is a sample that favours compounds with a hit; in the whole collection about 3% have one here.

SMILES	MITF TRPM1 inh	EWS-Fli block	Shn3 inh set2	ABHD5 PLIN5 PPI	Peg3 prom inh-1	PAX8 inh HTS	Peg3 prom inh-2
Cc1ccccc1S(=O)(=O)N1C[C@@H](O)COC[C@H]2O[C@H](CC(=O)N3CCOCC3)CC[C@@H]21	/	4	/	/	/	-13	/
Cc1cc(C)c(C(=O)/C=C/c2ccc3c(c2)OCO3)c(=O)[nH]1	14	-2	-21	2	31	-2	/
O=C1CCCN1CC(O)CS(=O)(=O)c1ccccc1 (stereo not given)	0	/	-7	4	9	-1	/
CCCCC(CC)COC(=O)CCCCC(=O)OCC(CC)CCCC (stereo not given)	4	4	-17	6	3	/	/
COc1ccc2c3c([nH]c2c1)[C@@H](CO)N(C(=O)NC(C)C)CC31CCN(Cc2ccccc2)CC1	/	-5	/	/	/	/	/
Cc1cc(C(=O)Nc2cccc(C(=O)O)c2)oc1C	87*	/	61	3	82*	/	52*
CCCOC(=O)c1cccc(Nc2nc(-c3cccnc3)nc3ccccc23)c1	48	28	67	-2	96*	25	95*
COc1ccc(S(=O)(=O)Nc2ccc3c(c2)C(=O)N(C)C[C@H](OC)[C@@H](C)CN[C@@H](C)CO3)cc1	/	0	/	/	/	-9	/
Cc1ccc2cccc(OCC(=O)Nc3cccc(S(=O)(=O)N4CCCC4)c3)c2n1	2	9	18	0	64*	16	64*
N#Cc1c(N)nc(SCc2ccncc2)c(C#N)c1-c1cccs1	8	/	58	-3	54*	/	70*
C[C@H](CO)N1C[C@H](C)[C@@H](CN(C)Cc2ccc(C(=O)Nc3ccccc3N)cc2)Oc2c(NC(=O)Nc3ccccc3)cccc2C1=O	/	44	/	/	/	31	/
C=CCNC(=O)[C@H]1[C@@H]2C(=O)O[C@@H](c3ccccc3)[C@@H](c3ccccc3)N2[C@@H](c2ccccc2OCCO)[C@]12C(=O)N(C(=O)OCCOC)c1ccc(C#CC3(O)CCCCCC3)cc12	/	12	/	/	/	53	/
CO[C@H]1CN(C)C(=O)c2cc(NS(=O)(=O)c3ccc(C)cc3)ccc2OC[C@@H](C)N(Cc2nccs2)C[C@@H]1C	/	15	/	/	/	12	/
CCCN1C[C@H](C)[C@H](OC)CN(C)C(=O)c2ccc(NC(=O)c3ccc(F)cc3)cc2OC[C@@H]1C	/	-1	/	/	/	16	/
O=C(CCl)N1c2ccccc2Sc2ccc3ccccc3c21	/	/	-8	7	107*	/	100*
CN1C(=O)c2cc(NC(=O)Nc3ccccc3F)ccc2OC[C@@H]2O[C@@H](CC(=O)NCCc3ccncc3)CC[C@@H]21	/	-2	/	/	/	3	/
C/C(=N/NC(=O)c1cc(C2CC2)[nH]n1)c1cccs1	50	/	49	-5	63*	53	47*
CCC(=O)N(C)C[C@H]1Oc2cc(C#Cc3ccncc3)ccc2S(=O)(=O)N([C@@H](C)CO)C[C@@H]1C	/	2	/	/	/	/	/
Cc1cc(C2=NNC(=NC3CC3)SC2)c(C)n1-c1ccccc1F	99*	94*	98*	-14	104*	102*	98*
CCCCCCSc1cc(-c2nc3ccc(C)cn3c2NCCCC)ccc1OC	0	32	61	-21	79*	11	93*
CN(C)CCCN(C(=O)c1ccc(S(=O)(=O)N2CCc3ccccc3C2)cc1)c1nc2ccc(F)cc2s1	73*	58*	-3	13	104*	13	92*
CCCNC(=O)N[C@H]1C=C[C@H](CC(=O)N2CCN(C)CC2)O[C@H]1CO	/	-6	/	/	/	6	/
COc1ccc(CCNC(=O)c2cc3c(=O)n4ccccc4nc3n(C3CCCCC3)c2=N)cc1	-7	26	31	3	88*	6	54*
CSc1ncc(Cl)c(C(=O)Nc2ccc(S(=O)(=O)Nc3nccc(C)n3)cc2)n1	-2	/	6	-8	14	-7	/
C[C@H]1CN([C@@H](C)CO)C(=O)c2cccc(NC(=O)C3CC3)c2O[C@H]1CN(C)Cc1ccccc1	/	7	/	/	/	-6	/
O=C(c1cc(COc2ccc3ncccc3c2)on1)N1CCC(O)CC1	-7	-12	48	5	-53	-41	/
O=C(Nc1ccc(N2CCOCC2)cc1)c1cnsn1	79*	/	49	-1	101*	/	74*

Source: PubChem
